# High-throughput results as filed in PubChem BioAssay.
# CYP2C19 act: increases human CYP2C19 enzyme activity; recombinant CYP2C19, luciferin-H EGE luminescence; stronger effect = higher value; 0 = fully inhibited enzyme, 1 = untreated enzyme; 96,000 tested, under 10 active; activation factor at 5 µM; P33261;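 active = activation factor of at least 2 at 5 µM in the primary screen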;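 also: 0 = wells with 2.5 mM tranylcypromine and 1 = vehicle-only wells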
# CYP2C19 inhib: blocks human cytochrome P450 2C19; actives 21% (n = 96,000); P33261; inhibition, % at 5 µM; AID 778; CYP2C19 Supersomes, luciferin-H EGE luminescence, 30 min;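 active = CYP2C19 inhibition above a set limit at 5 µM in the primary screen, cut at about 50% in these data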;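 also: plate controls were negative control wells for no effect and 2.5 mM tranylcypromine positive control for full effect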
# CYP2C9 inh: human CYP2C9 inhibition | P11712 | CYP2C9 Supersomes, luciferin-H conversion, luminescence | inhibition, % at 5 µM | actives 20% (n = 96,000);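 active = blocking of liver enzyme CYP2C9 beyond about 50% at 5 µM, limit read from the data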
# Target sequence (P11712 whole entry, looked up): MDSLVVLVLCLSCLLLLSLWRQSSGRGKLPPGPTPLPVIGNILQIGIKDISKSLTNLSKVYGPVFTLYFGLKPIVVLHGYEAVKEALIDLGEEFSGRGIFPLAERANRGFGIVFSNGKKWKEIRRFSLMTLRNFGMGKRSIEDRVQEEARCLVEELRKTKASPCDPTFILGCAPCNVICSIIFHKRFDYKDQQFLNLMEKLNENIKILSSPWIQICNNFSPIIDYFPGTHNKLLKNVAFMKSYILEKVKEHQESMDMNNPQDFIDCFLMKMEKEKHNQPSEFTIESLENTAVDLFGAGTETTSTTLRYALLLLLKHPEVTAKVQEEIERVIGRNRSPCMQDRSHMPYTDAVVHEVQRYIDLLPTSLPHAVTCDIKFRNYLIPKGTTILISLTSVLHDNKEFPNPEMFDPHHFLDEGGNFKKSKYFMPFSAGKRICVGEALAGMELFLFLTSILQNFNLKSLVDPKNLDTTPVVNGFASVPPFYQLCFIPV
# PTK2B oligo ant: Pyk2 (human) oligomerization antagonism; Q14289; Q293 cells, Pyk2 FERM NanoBiT luminescence; stronger effect = lower value; z-score (the deposit names both 25 µM and 10 µM); actives 0.83% (n = 99,000); AID 1347419;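 active = Z-score of -3 or lower, scaled per plate to the spread of control and sample wells; inactive = z-score above -3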;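 also: negative z-score means lost luminescence so less FERM oligomerization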
# CYP2C9 activ: activators of human CYP2C9; recombinant CYP2C9, luciferin-H conversion, luminescence; stronger effect = higher value; factor 1 = untreated enzyme, 0 = blocked; actives 1.4% (n = 96,000); activation factor at 5 µM;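 active = activation factor of 2 or more for CYP2C9 at a 5 µM dose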;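 also: 0 = sulfaphenazole-blocked wells and 1 = vehicle-only wells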
# The depositor's hits bear a star; . = no result given. Shown are actives, neighbours in structure and some others; about 28% of the full set was active somewhere.
SMILES,CYP2C19 act,CYP2C19 inhib,CYP2C9 inh,PTK2B oligo ant,CYP2C9 activ
COc1ccc(C(O)c2nc3ccccc3s2)cc1 (stereo not drawn),0.4,62*,39,.,0.6
C=CCn1c(SCc2c(C)noc2C)nnc1C1COc2ccccc2O1 (stereo not drawn),0.7,33,61*,0.56,0.4
COc1ccc(Br)cc1CNC(=O)C1CCN(S(=O)(=O)N2CCCCC2)CC1,0.8,23,-119,-0.64,2.2*
N#Cc1ccccc1CSc1nc(N2CCCCC2)nc(N2CCCCC2)n1,0.9,10,49,-0.3,0.5
Cc1ccc(C)c(NC(=O)C2CC3c4ccccc4C2c2ccccc23)c1 (stereo not drawn),0.8,24,32,-0.66,0.7
Cc1ccc(C(=O)Nc2cc3c(oc2=O)CCCC3=O)cc1,1,-1,9,-0.76,0.9
CC(=O)Nc1cccc(NC(=O)CSc2nc(C)c(C)c(C)c2C#N)c1,0.3,67*,19,-0.46,0.8
CCCCN(CCCNC(=O)C1CCN(S(=O)(=O)CC)CC1)c1ccccc1,.,.,.,0.56,.
COc1ccccc1OCc1nnc(SCC(=O)NCc2ccco2)n1Cc1ccco1,0.4,62*,58*,1,0.4
CC(=O)N1CCc2cc(S(=O)(=O)NCCC(=O)NC3CCCc4ccccc43)ccc21 (stereo not drawn),0.9,9,17,2.2,0.8
CCOC(=O)C1=C(CSc2nncn2C)NC(=O)NC1c1cc(OCC)ccc1OCC (stereo not drawn),1.2,-17,-23,-0.2,1.2
COC(=O)NNC(=S)NCc1ccccc1,.,.,.,1.1,.
O=C(COc1ccccc1)NCCSc1ccccc1,0,97*,60*,0.77,0.4
O=C(CSc1nnc(CNC(=O)c2cccs2)o1)NC1CCCCC1,1.2,-16,-23,1,1.2
O=C(CC1(O)C(=O)N(CCc2ccccc2)c2ccccc21)c1ccco1 (stereo not drawn),0.3,71*,74*,-0.46,0.3
Cn1nnnc1SCc1c(F)cccc1F,0.7,26,1,-0.58,1
CCOc1ccc(/C=C/C(=O)Nc2ccc(OC)cc2[N+](=O)[O-])cc1,0.9,10,-145,-0.49,2.4*
O=c1c2ccccc2nc(SCc2nc(-c3ccccc3)no2)n1-c1ccc(F)cc1,0.8,16,59*,.,0.4
Cc1cccc(NC(=O)C2CC(=O)OC23CCCCC3)c1 (stereo not drawn),0.2,76*,7,-0.55,0.9
O=C(Nc1cccnc1Cl)C1c2ccccc2Oc2ccccc21,0.3,70*,48,-0.55,0.5
Cc1c(OCC(=O)OC(C)(C)C)ccc2c3c(c(=O)oc12)CCC3,0.8,15,2,-0.41,1
O=C(Nc1ccc2c(c1)oc1ccccc12)c1cccnc1,0.8,20,10,-0.57,0.9
Cc1ccc(S(=O)(=O)NC(CC(C)C)C(=O)NCc2ccco2)cc1 (stereo not drawn),0.5,54*,56*,-0.23,0.4
COC(=O)c1cccc(NC(=O)c2cccs2)c1C,0.5,52*,8,-0.44,0.9
CCOc1ccc(OCc2ccc(C(=O)NCc3ccncc3)o2)cc1,0.1,92*,80*,0.65,0.2
SMILES,CYP2C19 act,CYP2C19 inhib,CYP2C9 inh,PTK2B oligo ant,CYP2C9 activ
COc1ccc2c(CCNC(=O)c3ccco3)c[nH]c2c1,0.2,79*,39,0.92,0.6
CS/C(=N\S(=O)(=O)c1ccc(Cl)cc1)c1ccccc1,0,96*,89*,1.1,0.1
Cc1cc(C)n(S(=O)(=O)c2ccc(C)c(C)c2C)n1,0.7,32,-275,0.37,3.7*
CCn1c(=S)[nH]c2cc(S(=O)(=O)N3CCCCC3)ccc21,0.6,45,51*,-0.15,0.5
Cc1ccc(C(C)C)cc1S(=O)(=O)NCc1cccnc1,0.2,78*,62*,-0.2,0.4
O=C(Nc1ccc2c(c1)OCO2)C1COc2ccccc2O1 (stereo not drawn),0.3,70*,7,1.5,0.9
COc1ccc(CNC(=O)c2ccc(NS(=O)(=O)c3c(C)noc3C)cc2)cc1,1,-3,58*,-0.17,0.4
C=C(C)c1nc(N)nc(N)n1,1,-2,3,0.05,1
Cc1ccc(C)c(NC(=S)NNC(=O)c2sccc2C)c1,0.2,79*,89*,1.6,0.1
Cn1ccnc1SCC(=O)Nc1ccc(Oc2ccccc2)cc1,0.1,88*,71*,0.42,0.3
Cc1cc(-c2csc(NC(=O)c3ccc(=O)n(C)n3)n2)c(C)n1CC1CCCO1 (stereo not drawn),0.9,9,14,1.9,0.9
COc1cc(NC(=O)CN(c2cc(C)cc(C)c2)S(=O)(=O)c2c(C)noc2C)cc(OC)c1,0.6,41,27,.,0.7
COC(=O)c1sccc1NC(=O)c1cc(-c2ccc(C)cc2)nc2ccccc12,1.1,-15,7,0.08,0.9
O=[N+]([O-])c1ccc(NCCCNS(=O)(=O)c2ccc(Cl)cc2)c(Cl)c1,0.3,72*,49,.,0.5
COC(=O)CSc1cc(C(=O)c2nccn2C)c2ccccc2n1,0.2,82*,52*,-0.77,0.5
O=C(O)C1CCCCC1C(=O)NCCCn1ccnc1 (stereo not drawn),0.8,16,14,-0.32,0.9
CC1(C(=O)Nc2nnc(C(C)(C)C)s2)Cc2ccccc2C(=O)O1 (stereo not drawn),1.1,-5,12,-1.3,0.9
CCOC(=O)c1ccc(N2Cc3cc(C)c(C)cc3C2)cc1O,1.1,-14,-15,.,1.1
CCOc1ccc(N2C(=O)C(Cl)=C(Nc3ccccc3O)C2=O)cc1,0.9,14,-4,-0.69,1
COc1ccc(C(=O)Nc2cc(C(F)(F)F)ccc2-n2cncn2)cc1,0.6,37,20,-0.49,0.8
C=CCn1c(SCc2ccc([N+](=O)[O-])cc2)nnc1C(C)NC(=O)c1ccccc1 (stereo not drawn),0.9,5,-8,1.2,1.1
Cc1nc(C(=O)N(C)C)nn1-c1cc(Cl)ccc1Cl,1.1,-14,-7,0.74,1.1
CCOc1ccc(Nc2nc(Cc3nnc(SCC(=O)c4ccc(C)c(C)c4)o3)cs2)cc1,1,-3,4,-0.69,1
Cc1ccc(N(CC(O)CON=C2c3ccccc3-c3ccccc32)S(C)(=O)=O)cc1 (stereo not drawn),0.5,47,53*,-1.7,0.5
Cc1nn(CCOc2ccccc2)c(=O)n1-c1c(F)cccc1F,0.1,85*,-53,0.04,1.5
CCC(CC)C(=O)OCC(=O)NC12CC3CC(CC(C3)C1)C2,0.1,94*,34,0.57,0.7
Cc1ccc(C(=O)N(Nc2nc3ccccc3s2)C(=O)c2ccc(C)cc2)cc1,.,.,.,-0.18,.
O=C(CSc1cccc(C(F)(F)F)c1)Nc1ccc(Cl)cc1Cl,0,96*,-68,1.1,1.7
N#CC1=C(SCC(=O)NC2CC2)NC(=O)C(C#N)C12CCCCC2 (stereo not drawn),0.8,20,68*,-0.19,0.3
CC(NC(=O)Nc1ccc(Cl)cc1)C(c1cccs1)N1CCOCC1 (stereo not drawn),0.3,68*,49,.,0.5
